# Reference: PubChem BioAssay AID504710 (Sanford-Burnham Center for Chemical Genomics, 2011)
# Where “and” joins values, the source holds several entries; their conditions need not be identical. Equal entries are not always repeated. Values without a mark were called inactive. Calls of active or inactive are those of the source.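 How the source made its calls: active means inhibition reaching about 16% in any single replicate (limit read from the data); inactive means the rest.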
# Target: Hexokinase HKDC1 (Homo sapiens) (UniProt Q2TB90)
# Sequence (Q2TB90 whole entry, looked up): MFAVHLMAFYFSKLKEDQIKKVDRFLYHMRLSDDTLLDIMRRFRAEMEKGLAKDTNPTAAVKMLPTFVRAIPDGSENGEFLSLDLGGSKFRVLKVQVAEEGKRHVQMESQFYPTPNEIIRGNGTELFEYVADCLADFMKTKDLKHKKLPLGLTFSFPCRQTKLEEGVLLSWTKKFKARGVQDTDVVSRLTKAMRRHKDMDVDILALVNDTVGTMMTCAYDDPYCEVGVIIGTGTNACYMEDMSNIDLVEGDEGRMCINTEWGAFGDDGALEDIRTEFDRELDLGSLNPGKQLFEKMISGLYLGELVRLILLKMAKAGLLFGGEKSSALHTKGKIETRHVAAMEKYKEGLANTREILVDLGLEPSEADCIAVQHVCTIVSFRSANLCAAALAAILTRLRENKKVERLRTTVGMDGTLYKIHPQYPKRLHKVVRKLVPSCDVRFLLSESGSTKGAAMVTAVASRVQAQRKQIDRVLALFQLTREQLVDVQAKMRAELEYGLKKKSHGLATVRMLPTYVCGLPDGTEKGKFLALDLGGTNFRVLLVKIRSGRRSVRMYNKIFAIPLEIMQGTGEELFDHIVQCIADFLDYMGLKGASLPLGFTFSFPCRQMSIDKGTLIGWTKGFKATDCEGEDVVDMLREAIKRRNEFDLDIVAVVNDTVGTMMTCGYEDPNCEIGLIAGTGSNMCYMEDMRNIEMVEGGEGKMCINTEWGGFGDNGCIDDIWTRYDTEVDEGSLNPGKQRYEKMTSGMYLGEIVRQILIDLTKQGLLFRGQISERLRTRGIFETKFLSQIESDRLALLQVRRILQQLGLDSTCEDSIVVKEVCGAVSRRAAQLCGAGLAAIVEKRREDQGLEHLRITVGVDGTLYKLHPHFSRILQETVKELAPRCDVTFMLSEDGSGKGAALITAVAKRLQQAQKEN
# Experiment: HKDC1 hexokinase inhibitors, confirmation, biochemical, single concentration (AID 504710)
# Settings: recombinant HKDC1, G6PDH/diaphorase/resazurin fluorescence; at 20 µM; hits give high values
row,Compound,inhibition
1,CC(=O)C1=C(c2cccc([N+](=O)[O-])c2)N(C(C)=O)n2c(C)nnc2S1,-387%
2,CCCOc1ccc(/C=N/NC(=S)Nc2ccccc2[N+](=O)[O-])c(O)c1,-47.6%
3,Cc1cc(C)c(S(=O)(=O)/N=C2\C=C(Nc3ccc(C(=O)O)cc3)C(=O)c3ccccc32)c(C)c1,39.5% (active)
4,COc1cc(NC(=O)c2cnc(N)s2)cc(C(=O)Nc2cccc(C(F)(F)F)c2)c1,41.2% (active)
5,Cc1ccc(S(=O)(=O)Nc2c(O)ccc3ccccc23)cc1,35.5% (active)
6,COc1ncnc2c1oc1nc(C(C)C)c3c(c12)CC(C)(C)OC3,43.5% (active)
7,O=C1C(Cl)=C(N2CCC(C(=O)O)CC2)C(=O)c2ccccc21,57.2% (active)
8,O=C(O)c1ccc(S(=O)(=O)/N=C2\C=C(Nc3ccccc3F)C(=O)c3ccccc32)cc1,75.7% (active)
9,O=c1c2ccccc2nc(/C=C/c2cccnc2)n1CCc1ccccc1,38.8% (active)
10,O=C1C=C(N2CCCCC2)c2ccccc2C1=O,86.1% (active)
11,CCC1=NN2C(=N)/C(=C\c3ccc(OCc4cc(=O)n5nc(CC)sc5n4)c(OC)c3)C(=O)N=C2S1,22.8% (active)
12,COc1ccc(S(=O)(=O)Nc2cc(SCC(=O)O)c(O)c3ccccc23)cc1,47.2% (active)
13,O=C1C(Cl)=C(Oc2ccccc2)C(=O)c2ccccc21,77.7% (active)
14,Oc1ccc(O)c(Cc2nc3ccccc3[nH]2)c1,56% (active)
15,O=C(C1=C(c2ccccc2)C(=O)c2ccccc2C1=O)c1ccccc1,52% (active)
16,COc1ccc(OC)c2[nH]c(=O)c(CCNC(=O)c3cc4ccccc4o3)cc12,59.6% (active)
17,CCc1ccc(S(=O)(=O)/N=C2\C=C(Nc3cccc(C(=O)O)c3)C(=O)c3ccccc32)cc1,64.8% (active)
18,CCOC(=O)Cn1c2ccc(F)cc2c2nc(C)sc21,-36.6%
19,O=C(CSc1nnc(CCCN2C(=O)c3cccc4cccc(c34)C2=O)n1-c1ccccc1)N1CCCCC1,48.3% (active)

row,Compound,inhibition
1,CCOC(=O)C1=C(Cc2ccc(Cl)cc2)C(=O)c2ccccc2C1=O,39.3% (active)
2,COc1cc(N=c2ssnc2Cl)c(OC)cc1Cl,-58.8% and -56.9%
3,CC(=O)Oc1cccc2c1C(=O)C1CC=CC(OC(C)=O)C1C2=O (configuration not stated),-65.8%
4,COC1=CC(=O)C=C(OC)C1=O,75.2% (active)
5,CC(=NNC(=S)N1CC2CCC(CC2)C1)c1cccc(C)n1,-51.9%
6,O=C1C(Cl)=C(N2CCCCC2)C(=O)C(Cl)=C1c1cnc(N2CCCCC2)s1,49.4% (active)
7,Cc1ccc(C)c(S(=O)(=O)Nc2cc(SCC(=O)O)c(O)c3ccccc23)c1,55.2% (active)
8,CCC(C)C(N)C1=NC(C(=O)N[C@@H](CC(C)C)C(=O)N[C@H](CCC(=O)[O-])C(=O)N[C@H](C(=O)N[C@H]2CCCCNC(=O)[C@H](CC(N)=O)NC(=O)[C@@H](CC(=O)[O-])NC(=O)[C@H](Cc3cnc[nH]3)NC(=O)[C@@H](Cc3ccccc3)NC(=O)[C@H]([C@@H](C)CC)NC(=O)[C@@H](CCCN)NC2=O)[C@@H](C)CC)CS1.[Zn+2] (some centres not stated),74.9% (active)
9,CC(=NNC(=S)SCc1ccccc1)c1ccccn1,-28.3%
10,CCCCC(=O)NC(c1ccc(N(CC)CC)cc1)c1ccc2cccnc2c1O (configuration not stated),-59.3%
11,NC(=O)C1CCN(C2=C(Cl)C(=O)c3ccccc3C2=O)CC1,73% (active)
12,Cc1cc(C)n2nc(SCc3nnc(SCc4ccccc4Cl)s3)nc2n1,43% (active)
13,Cc1ccc(-n2c3nc(=O)[nH]c(=O)c-3cc3cc([N+](=O)[O-])ccc32)cc1,56.2% (active)
14,CCOC(=O)c1ccc(NC2=CC(=O)C(=O)c3ccccc32)cc1,27.6% (active)
15,COC1=CC(=O)C(C2CC(=O)c3c(O)cc(O)cc3O2)=CC1=O (configuration not stated),39.8% (active)
16,Cn1cnnc1SC1c2cccc3cccc(c23)C1NS(=O)(=O)c1ccccc1 (configuration not stated),-64%
17,COc1ccc(-c2cc(C(=O)NNC(=S)NC(=O)c3c(-c4ccccc4)noc3C)[nH]n2)cc1,-50.1%
18,CCN(CC)Cc1cc(O)c(CN(CC)CC)cc1O,41.2% (active)
